Out of some 1,400 compounds screened, about 380 (27%) were called active. The list shows a part of the results. Unmarked numbers belong to inactive results.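 The calls were made as follows: active = mean inhibition above 50% across duplicate retests at 10 µM; inactive = the rest.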

A word on the inhibition: it is the share of the control response that was lost under treatment.

This assay is described as follows: inhibition of NALP1/ASC/caspase-1 reporter signal in yeast, confirmation, NALP1 inhibitor project, S. cerevisiae, luminescence, single concentration (AID 488841).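 Also: plate controls were DMSO in galactose medium for no effect and cells in plain SD medium for full effect.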 To be noted: S. cerevisiae NALP1/ASC/Caspase-1 reporter, beta-gal luminescence; at 10 µM; hits give high values.
`CC(=O)c1ccc(NC(=O)/C=C/c2ccc(C)cc2)cc1`: the inhibition is 48.6%.

Turning to `COc1ccc(OCCCC(=O)NCC(C)C)cc1`, the inhibition is 32.4%.

Regarding `O=[N+]([O-])c1cc(S(=O)(=O)N2CCCCCC2)ccc1F`, the inhibition is 74.7% (active).

As for `O=C(COc1cccc2ccccc12)N1CCN(c2ccccc2)CC1`, the inhibition was 48.1%.

For the molecule `OC(CN1CCCCC1)Cn1c2ccc(Cl)cc2c2cc(Cl)ccc21` (stereo unspecified), the inhibition is 52.5% (active).

`O=C(CN1CCCCC1)Nc1nc(-c2ccc(F)c(F)c2)cs1`: the inhibition was 43.3%.

As for `S=C(NC1CCCCC1)NN(c1ccccc1)c1ccccc1`, the inhibition is 21.3%.

As for `CCCCCCOc1ccc(OC(=O)c2ccncc2)cc1`, the inhibition is 24.9%.

Take `O=C1CCCc2ccccc2N1Cc1ccc(Cl)cc1Cl`: the inhibition was 28.2%.

In the case of `c1ccc2[nH]c3cc4ncnc4cc3nc2c1`, the inhibition was 52.8% (active).

For the molecule `CC1=CC(=O)C=C(C)C1=NOS(=O)(=O)c1ccccc1`, the inhibition is 53.9% (active).

For `CCN(c1cccc(C)c1)S(=O)(=O)c1cccc(C(=O)O)c1`, the inhibition was 26.2%.

Regarding `Oc1c(Br)cc(Br)cc1C=Nc1cccnc1`, the inhibition was 36.4%.

Take `CC1=CC(C)(C)Nc2ccc(OC(=O)C(C)N3C(=O)c4ccccc4C3=O)cc21` (stereo unspecified): the inhibition is 32.8%.

As for `C=CCn1c(CNC(=O)c2cccs2)nnc1SCC(=O)Nc1ccc(C(=O)O)cc1`, the inhibition is 24.2%.

As to `C(=C\c1nc(N2CCCCCC2)c2ccccc2n1)/c1ccccc1`, the inhibition is 70.2% (active).

Take `O=C(Nc1nc2c(c(=O)[nH]1)CCCC2)C1CC1`: the inhibition was 27%.

Regarding `Cc1cc(Cl)c(OCCCn2ccnc2)c(Br)c1`, the inhibition was 38.1%.

As for `C1=CC2CC1CC2CN1CCN(Cc2ccccc2)CC1` (stereo unspecified), the inhibition was 46.4%.

Regarding `Cc1cc(C)c(S(=O)(=O)Nc2ccc(OCC(=O)O)cc2)c(C)c1`, the inhibition is 27.6%.

Turning to `Cc1sc(NC(=O)c2ccco2)nc1-c1ccccc1`, the inhibition is 73% (active).

On to `CC1CCCCN1C(=S)Nc1ccc2nc3n(c(=O)c2c1)CCCCC3` (stereo unspecified), for which the inhibition was 35%.

In the case of `Cc1ccc(NC2(C#N)C(=O)Nc3ccccc32)cc1` (stereo unspecified), the inhibition was 30.8%.

As for `O=C1N/C(=N\N=C\c2cccnc2)SC1Cc1ccc(SC(F)F)cc1` (stereo unspecified), the inhibition is 24.2%.

In the case of `CCCCCCNc1nc(NCc2ccco2)nc(OCC)n1`, the inhibition was 52.5% (active).

With `Cc1ccc(CC(=O)Nc2ccccc2-c2ccccc2)cc1C`, the inhibition is 35.9%.

Regarding `Cc1ccc(C(=O)/C=C/c2cn(CC(O)CN3CCOCC3)c3ccccc23)cc1` (stereo unspecified), the inhibition is 39.7%.

In the case of `COc1ccc(CC2(C)OC(c3ccc(C)cc3)=NN2C(C)=O)cc1` (stereo unspecified), the inhibition was 55.5% (active).

With `COc1cccc(C(=O)N2CCCC(c3nc(-c4cccs4)no3)C2)c1` (stereo unspecified), the inhibition was 29.9%.

As to `c1ccc(CC2CCN(c3nnnn3-c3ccccc3)CC2)cc1`, the inhibition was 26.4%.

Turning to `O=C1C2C3C=CC(C2C(=O)N1CCCO)C1C2C(=O)N(CCCO)C(=O)C2C31` (stereo unspecified), the inhibition was 17.4%.

Take `CCN(CC)CCN1C(=O)c2ccccc2NC1c1ccc(N(C)C)cc1` (stereo unspecified): the inhibition is 25.7%.

As for `COc1ccc2cc(C(C)c3nc4ccccc4c(=O)n3N)ccc2c1` (stereo unspecified), the inhibition is 53.1% (active).

On to `COc1ccccc1NC(=O)c1ccc(C)s1`, for which the inhibition is 38.7%.

For `O=C(c1ccccc1)c1c2c(cc3sc4ccccc4[n+]13)-c1cccc3cccc-2c13`, the inhibition was 35.5%.

With `CCc1cccc(C)c1NC(=S)NCCc1c(C)[nH]c2ccc(C)cc12`, the inhibition was 34.2%.

In the case of `CC(C)OCCCNC(=O)c1cc2c(=O)n(C)c3ccccc3c2n1C`, the inhibition was 18.5%.

On to `COC(=O)CSC1=C(C#N)C(=O)NC(c2ccccc2)S1` (stereo unspecified), for which the inhibition was 28.1%.

For `CCOC(=O)C[N+](CC)(CC)CC#Cc1ccccc1`, the inhibition was 15.1%.

For the molecule `CCn1c(N2CCN(C(=O)C34CC5CC(CC(C5)C3)C4)CC2)nc2ccccc21`, the inhibition was 44.6%.

Take `COc1ccc(/C=N\NC(=O)c2cc(OCC(F)(F)F)ccc2OCC(F)(F)F)cc1`: the inhibition was 25.5%.

Consider `COc1ccc(NC(=O)CC2Sc3ncnn3C2=O)cc1` (stereo unspecified), for which the inhibition is 59% (active).

On to `N/C(Cc1ccccc1)=N\OC(=O)c1cccc2ccccc12`, for which the inhibition was 39.9%.

`Nc1ccc2c(c1)C/C(=C/c1ccco1)C2=O`: the inhibition is 18.6%.

Regarding `CCSc1nnc(-c2cnn(-c3ccccc3)c2-n2cccc2)n1C`, the inhibition is 26.1%.

Regarding `CC(C)(C)c1nnc(N/N=C/c2cc(Br)ccc2O)n(N)c1=O`, the inhibition was 53.5% (active).

In the case of `C1CCC(C(CC2CCCCN2)C2CCCCC2)CC1` (stereo unspecified), the inhibition was 54.6% (active).

On to `CCCCNC1CCS(=O)(=O)C1` (stereo unspecified), for which the inhibition is 24%.

Take `CC(C)c1ccc(-c2c(C#N)c(N)nc3c2CCCCC3)cc1`: the inhibition is 23.8%.

For `CCOC(=O)c1sc(NC(=O)Nc2cccc(Cl)c2)cc1C`, the inhibition is 5.75%.

`COc1cccc(NC2=C(Cl)C(=O)OC2OC(=O)c2ccco2)c1` (stereo unspecified): the inhibition was 29.2%.

For the molecule `O=S(=O)(CC(CN1CCCCC1)N1CCCCC1)c1ccc2ccccc2c1` (stereo unspecified), the inhibition is 39.3%.

Regarding `Cn1nnc(NC(=O)/C=C/c2ccco2)n1`, the inhibition was 35%.

For the molecule `Cc1ccc(-c2nc3cnccn3c2Nc2c(C)cccc2C)o1`, the inhibition was 58.9% (active).

On to `CCc1ccc(OCCNC(=O)OCc2ccccc2)cc1`, for which the inhibition is 48.8%.

In the case of `COCCNC(=O)CCc1ccc(S(=O)(=O)Nc2ccc(C)cc2)cc1`, the inhibition was 25.8%.

Consider `CCOC(=O)c1c(C)[nH]c(N=Nc2cccc(C)c2)c1C`, for which the inhibition is 46.4%.

As for `Cc1ccc2nc(N(CCCN(C)C)C(=O)CCc3ccccc3)sc2c1`, the inhibition is 46.8%.

For `COc1ccccc1N1C(=O)C2CCC(c3ccccc3)CC2C1=O` (stereo unspecified), the inhibition is 40.1%.

For the molecule `CCOC(=O)c1c(C)n(C)c2ccc(OC)c(NC(=O)CN3CCN(C4CCCCC4)CC3)c12`, the inhibition was 23.2%.

`O=C1c2cccc(O)c2C(=O)c2c(O)cccc21`: the inhibition is 62.8% (active).

As to `Cc1nc(N)sc1N=Nc1ccc(Br)cc1`, the inhibition is 50.6% (active).

With `Nc1c2c(nc3sc4c(c13)CCCC4)CCCCCC2`, the inhibition is 32.1%.

For the molecule `CCOC(=O)N1CCN(c2c(NCCOC)c(=O)c2=O)CC1`, the inhibition is 26.4%.

On to `Cc1c(C)c2cc(Cl)c(O)c(CN3CCCCC3)c2oc1=O`, for which the inhibition was 31.9%.

`O=C(NCc1cccs1)c1csc2ccccc12`: the inhibition is 51.3% (active).

Regarding `Cc1nc(C)c(/C(O)=C/c2nc3ccccc3oc2=O)s1`, the inhibition was 44.5%.

Consider `COc1ccc(C(=O)/C=C/Nc2ccc([N+](=O)[O-])cc2C)c(OC)c1`, for which the inhibition is 4.95%.

On to `O=C(COC(=O)CCSc1ccccc1)NCc1ccccc1Cl`, for which the inhibition was 22.2%.

With `COc1ccc(CCn2c(C(C)C)nc3c(c(=O)c4ccccc4n3C)c2=O)cc1`, the inhibition was 25.9%.

With `COc1ccc(CCNC(=O)c2sc3cc(C)ccc3c2Cl)cc1`, the inhibition was 35.8%.

In the case of `Cc1nc2c(=O)n(C)c(=O)n(C)c2nc1Cl`, the inhibition was 36.3%.

Consider `COc1cccc(F)c1C(C[N+](=O)[O-])c1c(N)n(C)c(=O)n(C)c1=O` (stereo unspecified), for which the inhibition is 89.5% (active).

For `NCCS`, the inhibition was 55.1% (active).

For `Cc1ccc(C(=O)c2no[n+]([O-])c2C(=O)c2ccc(C)cc2)cc1`, the inhibition is 58.2% (active).

In the case of `O=C(CCN1C(=O)c2ccccc2C1=O)N1CCN(C2c3ccccc3-c3ccccc32)CC1`, the inhibition is 18.4%.

`CN(C)c1ccc(O)c2c1CC1CC3[C@@H](N(C)C)C(=O)C(C(N)=O)=C(O)[C@]3(O)C(=O)C1=C2O` (stereo partly specified): the inhibition is 28.8%.

Take `c1ccc2cc(CSCc3nc4ccccc4[nH]3)ccc2c1`: the inhibition was 42.5%.

Regarding `CCOc1ccc(S(=O)(=O)N2c3ccccc3CC2C)cc1` (stereo unspecified), the inhibition was 54.5% (active).

As to `COC(=O)CCn1nnc(-c2ccc(C(C)C)cc2)n1`, the inhibition is 38.5%.

Turning to `CCN1/C(=C\c2ccc3ccccc3[n+]2CC)Sc2cc(C)ccc21`, the inhibition was 98.2% (active).

For `COc1ccc2[nH]c3c(C)c4ccncc4c(C)c3c2c1`, the inhibition is 94.5% (active).

Regarding `CCCCCCOc1ccc(-c2ccc(C#N)cn2)cc1`, the inhibition was 34.9%.

Regarding `CC12CCC(C(=O)O)(C/C1=N\O)C2(C)C` (stereo unspecified), the inhibition was 15%.

For `COC(=O)N/N=C/c1ccc(OC(=O)c2ccco2)c(OC)c1`, the inhibition is 22.6%.

In the case of `O=[N+]([O-])c1ccc(N2CCN(c3ccc(Cl)nn3)CC2)c(Cl)c1`, the inhibition is 29.9%.

In the case of `Nc1ccccc1-c1nc2ccccc2[nH]1`, the inhibition is 71.9% (active).

`COc1ccccc1N1CCN(CCCCCCOc2ccc(F)cc2)CC1`: the inhibition was 63.4% (active).

As to `O=C(COc1ccc(Br)cc1Br)NC(=S)Nc1cccc(CO)c1`, the inhibition was 29.1%.

For `COc1ccc(C(=O)Nc2ccc(S(=O)(=O)Nc3nccc(C)n3)cc2)cc1OC`, the inhibition was 31.2%.

`Cc1cc(N/N=C/c2ccccc2Cl)nc(NCc2ccccc2)n1`: the inhibition was 43.6%.

As for `C/C(=N\Nc1nc2c(s1)CCCC2)c1ccccc1`, the inhibition is 29.5%.

Consider `CCCN1CCN(CCCNC(=O)CCNC(=O)Cn2ccc3ccccc3c2=O)CC1`, for which the inhibition is 35.5%.

In the case of `C=C(C)C(=O)Nc1cccc(C(C)=O)c1`, the inhibition is 10.3%.

Consider `Cc1nc(-c2ccccc2)cn2c1nc1ccccc12`, for which the inhibition was 49%.

For the molecule `Cc1ccc(NC(=O)/C=C\C(=O)NCC(=O)O)cc1C`, the inhibition is 30.8%.

With `Cc1ccccc1Nc1cc(C)c2c(O)cccc2n1`, the inhibition is 65.8% (active).

Consider `COC1=C(Nc2ccccc2)C(=O)c2ccccc2C1=O`, for which the inhibition was 17.4%.

For the molecule `CCOC(=O)c1c(/N=C/c2cc(OC)cc([N+](=O)[O-])c2O)sc(C)c1C`, the inhibition was 44.5%.

In the case of `CS(=O)(=O)N1CCC(C(=O)Nc2ccc3c(c2)OCO3)CC1`, the inhibition was 30.6%.

`N#Cc1cnn(-c2ncnc3sc4c(c23)CCCC4)c1N`: the inhibition was 33.3%.

(Values after PubChem BioAssay AID488841 (Sanford-Burnham Center for Chemical Genomics, 2010).)
